{"source": "PubChem BioAssay (NCATS)", "note": "Records with an inconclusive call do not appear. Entries that show only a call come without a potency. Calls of active or inactive are those of the source. Calls follow the shape of the dose curve; as a rule, active = well fitted inhibition curve with a large enough effect; inconclusive = small, poorly fitted or top-dose-only effect; inactive = flat fitted curve, though single readings scatter."}
{"molecular_target": "Calcium and integrin-binding protein 1 (Homo sapiens) (UniProt Q99828)", "sequence (Q99828 whole entry, looked up)": "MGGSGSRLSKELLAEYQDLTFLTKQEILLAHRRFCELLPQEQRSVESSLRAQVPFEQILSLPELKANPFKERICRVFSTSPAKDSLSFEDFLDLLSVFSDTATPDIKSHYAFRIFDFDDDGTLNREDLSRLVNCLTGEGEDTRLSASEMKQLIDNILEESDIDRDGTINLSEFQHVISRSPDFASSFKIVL", "experiment": "Primary qHTS for Identification of Calcium Integrin Binding Protein 1 (CIB1) Competitor (AID 1508620); also: top concentration of the series differs between compounds", "details": "CIB1-GST / FITC-alphaIIb peptide fluorescence polarization; series mostly up to 114 µM", "outline": "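Fluorescence polarization competition: GST-tagged CIB1 (1 uM final) preincubated with compound 15 min at room temperature, then FITC-labelled alphaIIb peptide (100 nM final) added. After 15 min at room temperature, polarization read at Ex 480/Em 540.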"}
{"smiles": "O=C(O)c1ccc2c(c1)C(=O)N([C@@H](C(=O)O)C(c1ccccc1)c1ccccc1)C2=O", "Potency": "inactive"}
{"smiles": "Cc1cc(C)nc(NC(=S)N2CCN(c3nccc4ccccc34)CC2)c1", "Potency": "inactive"}
{"smiles": "O=C(Cn1cc(CN(Cc2ccccc2)Cc2ccccc2)nn1)Nc1cc(C(F)(F)F)ccc1Cl", "Potency": "inactive"}
{"smiles": "COc1ccc(C2=Nn3c(nnc3-c3ccccc3C(F)(F)F)SC2)cc1OC1CCOC1", "note": "(stereo not given)", "Potency": "inactive"}
{"smiles": "Cc1cc(C)n2ncc(C(=O)NCc3ccco3)c2n1", "Potency": "inactive"}
{"smiles": "Oc1ccc(COC2CCCC2)c2cccnc12", "Potency": "inactive"}
{"smiles": "FC1(F)Oc2ccc(-c3ccc4ncnc(NCc5cccs5)c4c3)cc2O1", "Potency": "inactive"}
{"smiles": "O=C(NC(c1ccco1)c1cc(Cl)c2cccnc2c1O)c1ccccc1", "note": "(stereo not given)", "Potency": "inactive"}
{"smiles": "Cn1nnnc1Sc1ncnc2scc(-c3ccc(C(=O)OC(C)(C)C)cc3)c12", "Potency": "inactive"}
{"smiles": "Cc1cccc(S(=O)(=O)N2CCN(S(=O)(=O)c3ccc4c(c3)OCCO4)CC2)c1", "Potency": "inactive"}
{"smiles": "CC(=O)N1CCN(c2ccc(NCc3ccccc3)cc2)CC1", "Potency": "inactive"}
{"smiles": "CCOc1ccc(CCNC(=O)c2ccc3[nH]ccc3c2)cc1OCC", "Potency": "inactive"}
{"smiles": "Cc1ccc(OCCn2c(CCNC(=O)C3CCCC3)nc3ccccc32)cc1", "Potency": "inactive"}
{"smiles": "COc1ccccc1NS(=O)(=O)c1cc(NC(=O)c2ccccc2)ccc1N1CCCC1", "Potency": "inactive"}
{"smiles": "C[C@@](Cc1ccccc1)(C(=O)O)N1C(=O)c2ccc(C(=O)O)cc2C1=O", "Potency": "inactive"}
{"smiles": "CCC(=O)Nc1ccc(OCc2cc(C3Nc4ccccc4C(=O)N3Cc3ccccc3)ccc2OC)cc1", "note": "(stereo not given)", "Potency": "inactive"}
{"smiles": "COc1cccc(CNc2ccc(S(=O)(=O)Nc3ccc(C)nc3)cc2)c1O", "Potency": "inactive"}
{"smiles": "COc1ccc(C(=O)N(Cc2ccccc2)Cc2ccc(OC)c(COc3ccc(NC(C)=O)cc3)c2)c(O)c1", "Potency": "inactive"}
{"smiles": "Cc1c(P(=S)(c2ccccc2)c2ccccc2)c2ccccc2n1C(=O)NCc1ccc(F)cc1", "Potency": "inactive"}
{"smiles": "CC(C)(C)OC(=O)NC1CCN(c2nc(-c3ccc(Br)cc3)cs2)CC1", "Potency": "inactive"}
{"smiles": "COc1ccc(O)c(C2Nc3ccccc3C(=O)N2Cc2ccccc2)c1", "note": "(stereo not given)", "Potency": "inactive"}
{"smiles": "O=C(COc1ccc(F)cc1)NCCc1nc2ccccc2[nH]1", "Potency": "inactive"}
{"smiles": "CCNC(=O)c1ccc(-c2ccc3ncnc(NCc4ccc(C)o4)c3c2)o1", "Potency": "inactive"}
{"smiles": "COC(=O)c1ccc(-c2c(NC(C)=O)sc3c2CCNC3)cc1", "Potency": "inactive"}
{"smiles": "NC(=O)C1CCN(c2nc(-c3ccc4c(c3)CCO4)cs2)CC1", "Potency": "inactive"}
{"smiles": "COc1ccccc1N1C(=O)c2ccccc2C1=O", "Potency": "inactive"}
{"smiles": "Cc1cccc(Cn2ncc3c4sc(C)cc4n(C)c3c2=O)c1", "Potency": "inactive"}
{"smiles": "O=[S+]([O-])(c1ccc2c(c1)OCCO2)N1CCN([S+](=O)([O-])c2c(F)cc(F)cc2Br)CC1", "Potency": "inactive"}
{"smiles": "Cc1cc(C)nc(NC(=C(C#N)C#N)N2CCN(c3cccc(C(F)(F)F)c3)CC2)c1", "Potency": "inactive"}
{"smiles": "NC(=O)C1CCN(c2nc(-c3ccc4c(c3)OCCCO4)cs2)CC1", "Potency": "inactive"}
{"smiles": "N#Cc1nc(NCCO)nc(Nc2ccccc2)n1", "Potency": "inactive"}
{"smiles": "O=C(Nc1ccc(F)c(C(F)(F)F)c1)Nc1nnc(-c2cccnc2)s1", "Potency": "inactive"}
{"smiles": "Cc1cc(C)c(C)c(S(=O)(=O)N2CCN(S(=O)(=O)c3ccc4c(c3)OCCO4)CC2)c1C", "Potency": "inactive"}
{"smiles": "Brc1cnc2nc(SCc3ccccc3)[nH]c2c1", "Potency": "inactive"}
{"smiles": "CC(C)(C)c1ccc(-c2csc(N3CCC(C(N)=O)CC3)n2)cc1", "Potency": "inactive"}
{"smiles": "O=C(Nc1ccc(Cl)cc1)Nc1nnc(-c2ccncc2)s1", "Potency": "inactive"}
{"smiles": "CC(C)(C)OC(=O)N1CCN(c2cnc(NCc3ccc(-c4ccc(C#N)cc4)o3)cn2)CC1", "Potency": "inactive"}
{"smiles": "COc1cc(O)c(C(CC(=O)N2CCC(C)CC2)c2ccc(OC)c(OC)c2)c(OC)c1", "note": "(stereo not given)", "Potency": "inactive"}
{"smiles": "COc1ccc2nc(-c3cccc(F)c3)sc2c1", "Potency": "inactive"}
{"smiles": "O=C(O)c1cc(Br)c(O)c2ncccc12", "Potency": "inactive"}
